Consider ten molecules from PubChem BioAssay (EPA / NIEHS).

Test [1] in a line: CEETOX_H295R_ESTRADIOL: CeeTox H295R High-throughput Steroidogenesis Assay for Estradiol (AID 2283440).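 Note: estradiol secreted into medium quantified by LC-MS/MS after dansyl derivatisation.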 To be noted: actives raise or lower the signal. In outline:
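H295R cells pre-stimulated 48 h with 10 uM forskolin, then exposed 48 h to chemical in 0.1% DMSO. Medium estradiol quantified by MTBE extraction, dansyl derivatisation and HPLC-MS/MS; bidirectional fit versus DMSO; MTT viability required >/=70%.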

Test [2] in a line: CEETOX_H295R_ESTRONE: CeeTox H295R High-throughput Steroidogenesis Assay for Estrone (AID 2283441).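 Note: estrone secreted into medium measured by LC-MS/MS after dansyl derivatization.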 The conditions noted are these: actives raise or lower the signal. The method in brief:
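H295R cells; 48 h forskolin (10 uM) prestimulation; 48 h compound exposure, 0.1% DMSO final. Medium estrone: MTBE extraction, dansyl derivatization, HPLC-MS/MS. Bidirectional fit vs DMSO.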

Test [3] is described as follows: CEETOX_H295R_PROG: CeeTox H295R High-throughput Steroidogenesis Assay for Progesterone (PROG) (AID 2283442).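 For AC50: human H295R adrenal cells primed with 10 µM forskolin before dosing.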 To be noted: actives raise or lower the signal. The method in brief: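 H295R adrenal cells prestimulated 48 h with 10 uM forskolin, then exposed 48 h to test chemical in 0.1% DMSO. Progesterone in medium quantified by HPLC-MS/MS after MTBE extraction; viability checked by MTT in same wells.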

Read-out in test [4]: Tumor necrosis factor receptor superfamily member 6 (Homo sapiens) (UniProt P25445)
Kind of test: LTEA_HepaRG_FAS: Life Technologies and Expression Analysis (LTEA) Assay for Fas cell surface death receptor (FAS) using HepaRG (AID 2283447). The conditions noted are these: mRNA level, 48 h; actives raise or lower the signal. In outline:
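FAS transcript level was measured by TaqMan qRT-PCR against three housekeeping genes after 48 h chemical exposure. Cells were HepaRG, 0.5% DMSO vehicle, with a top concentration of 100 uM and half-log dilutions over eight points, in duplicate.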

Read-out in test [5]: Cyclin Dependent Kinase Inhibitor 1A (CDKN1A), CDKN1A (gene 1026)
The test can be described thus: LTEA_HepaRG_CDKN1A: Life Technologies and Expression Analysis (LTEA) Assay for Cyclin Dependent Kinase Inhibitor 1A (CDKN1A) using HepaRG (AID 2283450). The conditions noted are these: mRNA level, 48 h; actives raise or lower the signal. In outline: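 Differentiated HepaRG cells in serum-free induction medium, exposed 48 h in duplicate to eight half-log concentrations up to 100 uM in 0.5% DMSO. mRNA measured by TaqMan qRT-PCR, normalized to ACTB, GAPDH, POLR2A; bidirectional fit versus DMSO.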

Read-out in test [6]: Cyclin D1 (CCND1), CCND1 (gene 595)
Kind of test: LTEA_HepaRG_CCND1: Life Technologies and Expression Analysis (LTEA) Assay for Cyclin D1 (CCND1) using HepaRG (AID 2283451). To be noted: mRNA level, 48 h; actives raise or lower the signal. The method in brief:
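Differentiated HepaRG cells exposed 48 h in serum-free induction medium to eight half-log concentrations from 100 uM top, 0.5% DMSO, duplicates. CCND1 mRNA measured by Fluidigm TaqMan qRT-PCR, normalised to ACTB, GAPDH, POLR2A; bidirectional fit.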

Read-out in test [7]: catalase (CAT), CAT (gene 847)
Kind of test: LTEA_HepaRG_CAT: Life Technologies and Expression Analysis (LTEA) Assay for catalase (CAT) using HepaRG (AID 2283452). The conditions noted are these: mRNA level, 48 h; actives raise or lower the signal. In outline:
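Expression of CAT was quantified by TaqMan qRT-PCR with ACTB/GAPDH/POLR2A normalization after 48 h chemical exposure of HepaRG. Eight-point half-log series, top 100 uM, in 0.5% DMSO; gain or loss fitted against vehicle.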

Read-out in test [8]: flavin-containing dimethylaniline monooxygenases 3 (FMO3), FMO3 (gene 2328)
Kind of test: LTEA_HepaRG_FMO3: Life Technologies and Expression Analysis (LTEA) Assay for flavin-containing dimethylaniline monooxygenases 3 (FMO3) using HepaRG (AID 2283453). To be noted: mRNA level, 48 h; actives raise or lower the signal. In outline: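 HepaRG, 48 h exposure, 8-pt half-log series from 100 uM, 0.5% DMSO vehicle, duplicates; FMO3 transcript by Fluidigm TaqMan qRT-PCR, housekeeping-normalized; gain/loss fit vs DMSO.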

Read-out in test [9]: Cytochrome P450 (CYP1A1), CYP1A1 (gene 1543)
Kind of test: LTEA_HepaRG_CYP1A1: Life Technologies and Expression Analysis (LTEA) Assay for Cytochrome P450 (CYP1A1) using HepaRG (AID 2283454). The conditions noted are these: mRNA level, 48 h; actives raise or lower the signal. The method in brief:
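Differentiated human HepaRG cells, after 48 h plating, exposed in duplicate for 48 h in serum-free induction medium to 8 half-log concentrations up to 100 uM in 0.5% DMSO. CYP1A1 mRNA by qRT-PCR, normalized to ACTB/GAPDH/POLR2A; bidirectional fit versus DMSO.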

Read-out in test [10]: CFLAR gene, CFLAR (gene 8837)
The test can be described thus: LTEA_HepaRG_CFLAR: Life Technologies and Expression Analysis (LTEA) Assay for CFLAR gene using HepaRG (AID 2283455). To be noted: mRNA level, 48 h; actives raise or lower the signal. The method in brief:
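HepaRG, 48 h exposure, 8-pt conc-response (100 uM top, half-log), 0.5% DMSO vehicle, duplicates. CFLAR expression by qRT-PCR; ACTB/GAPDH/POLR2A normalization; gain or loss fit vs DMSO baseline.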

Read-out in test [11]: Forkhead box O1 (FOXO1), FOXO1 (gene 2308)
The test can be described thus: LTEA_HepaRG_FOXO1: Life Technologies and Expression Analysis (LTEA) Assay for Forkhead box O1 (FOXO1) using HepaRG (AID 2283456). The conditions noted are these: mRNA level, 48 h; actives raise or lower the signal. The method in brief: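 Readout is FOXO1 transcript level by multiplexed qRT-PCR against three housekeeping genes, curve-fitted in both directions relative to 0.5% DMSO vehicle. Human HepaRG cultures received chemicals for 48 h, up to 100 uM in half-log steps.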

Read-out in test [12]: growth arrest and DNA damage 45 (GADD45A), GADD45A (gene 1647)
Kind of test: LTEA_HepaRG_GADD45A: Life Technologies and Expression Analysis (LTEA) Assay for growth arrest and DNA damage 45 (GADD45A) using HepaRG (AID 2283458). The conditions noted are these: mRNA level, 48 h; actives raise or lower the signal. The method in brief: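 Differentiated HepaRG cells were exposed in duplicate for 48 h in serum-free induction medium to 8-point half-log concentrations up to 100 uM in 0.5% DMSO. GADD45A mRNA was measured by TaqMan qRT-PCR, normalized to ACTB, GAPDH and POLR2A, with bidirectional fitting versus DMSO.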

Read-out in test [13]: Forkhead box O3 (FOXO3), FOXO3 (gene 2309)
The test can be described thus: LTEA_HepaRG_FOXO3: Life Technologies and Expression Analysis (LTEA) Assay for Forkhead box O3 (FOXO3) using HepaRG (AID 2283459). The conditions noted are these: mRNA level, 48 h; actives raise or lower the signal. The method in brief:
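HepaRG, 48 h post-dose; 8 conc., half-log from 100 uM, 0.5% DMSO, duplicates; serum-free induction medium. Readout: FOXO3 mRNA, TaqMan qRT-PCR, housekeeping-normalized. Bidirectional curve fit vs DMSO baseline.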

Read-out in test [14]: ABC Transporter (ABCB1), ABCB1 (gene 5243)
The test can be described thus: LTEA_HepaRG_ABCB1: Life Technologies and Expression Analysis (LTEA) Assay for ABC Transporter (ABCB1) using HepaRG (AID 2283460). The conditions noted are these: mRNA level, 48 h; actives raise or lower the signal. In outline:
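Expression of ABCB1 was quantified by qRT-PCR against three housekeeping genes after human HepaRG cultures received test chemicals for 48 hours. Concentrations spanned eight half-log steps topping at 100 uM in 0.5% DMSO; gain or loss of signal was fitted relative to vehicle.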

Read-out in test [15]: growth arrest and DNA damage 45 (GADD45B), GADD45B (gene 4616)
Kind of test: LTEA_HepaRG_GADD45B: Life Technologies and Expression Analysis (LTEA) Assay for growth arrest and DNA damage 45 (GADD45B) using HepaRG (AID 2283461). The conditions noted are these: mRNA level, 48 h; actives raise or lower the signal. The method in brief: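 Differentiated human HepaRG cells in serum-free induction medium exposed 48 h in duplicate to eight concentrations, top 100 uM, half-log steps, 0.5% DMSO. GADD45B mRNA by TaqMan qRT-PCR, normalized to ACTB, GAPDH, POLR2A; bidirectional fit versus DMSO.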

Read-out in test [16]: ABC Transporter (ABCC3), ABCC3 (gene 8714)
Kind of test: LTEA_HepaRG_ABCC3: Life Technologies and Expression Analysis (LTEA) Assay for ABC Transporter (ABCC3) using HepaRG (AID 2283462). The conditions noted are these: mRNA level, 48 h; actives raise or lower the signal. In outline: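 Differentiated human HepaRG cells exposed 48 h in serum-free induction medium, 0.5% DMSO vehicle, 8-point half-log series to 100 uM in duplicate. ABCC3 mRNA by qRT-PCR, normalised to ACTB, GAPDH, POLR2A; bidirectional fit vs DMSO.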

Test [17] in a line: CEETOX_H295R_TESTO: CeeTox H295R High-throughput Steroidogenesis Assay for Testosterone (TESTO) (AID 2283457).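 For AC50: cells exposed to chemicals for 48 h before medium collection.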 To be noted: actives raise or lower the signal. The method in brief:
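H295R adrenal cells, passage ≤10, exposed to chemicals for 48 h. Testosterone in medium measured by MTBE extraction and HPLC-MS/MS against a 7-point standard curve. Bidirectional fit versus DMSO; MTT viability checked in the same wells.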

Read-out in test [18]: Cyclin D2 (CCND2), CCND2 (gene 894)
The test can be described thus: LTEA_HepaRG_CCND2: Life Technologies and Expression Analysis (LTEA) Assay for Cyclin D2 (CCND2) using HepaRG (AID 2283449). The conditions noted are these: mRNA level, 48 h; actives raise or lower the signal. The method in brief:
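Read-out is CCND2 mRNA level measured by qRT-PCR in human HepaRG liver cells and normalised to three housekeeping genes. Chemicals were applied for 48 h at up to 100 uM, with gain or loss fitted relative to 0.5% DMSO.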

The source made the active and inactive calls. Rule for the calls: active = hit-call score of the fitted dose curve at least 0.9, where 1 is the maximum; inactive = score below 0.9.

As usually defined, the AC50 is the concentration giving half of the maximal activity seen.

Turning to `Nc1ccc2ccccc2c1`, the call in test [1], in [2], in test [4], in test [5], in test [6] and in [7] was inactive. Moreover, the outcome in test [8], in test [10], in [11], in [12], in [13] and in test [14] was inactive. Besides, the molecule was classed as inactive in test [15] and in test [16]. The half-maximal activity concentration (AC50) is 13.8 µM (active) in [3] and 23.5 µM (active) in test [9].
Consider `CC(C)Nc1ccc(Nc2ccccc2)cc1`, for which the outcome in test [1], in test [2] and in test [3] was inactive.
Turning to `COP(N)(=S)OC`, the result in test [3] and in test [17] was inactive.
In the case of `CCCCOCCOP(=O)(OCCOCCCC)OCCOCCCC`, the result in test [1], in test [2] and in test [3] was inactive.
As to `CCOP(=S)(NC(C)C)Oc1ccccc1C(=O)OC(C)C` (stereo not drawn), the result in test [1] and in test [2] was inactive. Also, the AC50 in test [3] was 6.65 µM (active).
On to `CCC(C)(C)c1ccc(O)cc1`, for which the call in [1], in test [2], in test [3], in [4], in test [18] and in [5] was inactive. The molecule was called inactive in [6], in test [7], in [8], in test [9], in test [10] and in test [11]. For the same molecule, the molecule was classed as inactive in [12], in test [13], in test [14], in test [15] and in [16].
As to `CO/N=C(/C(=O)OC)c1ccccc1COc1ccccc1C`, the values for the AC50 in test [3] and in test [17] were 4.24 µM (active) and 9.76 µM (active), respectively.
Consider `O=S(=O)(c1ccc(O)cc1)c1ccc(O)cc1`, for which the AC50 was 18.3 µM (active) in test [1] and 1.32 µM (active) in test [3]. Further, in test [2], the result was inactive.
For the molecule `Nc1cc2c3c(c1)C(c1ccccc1)=N[C@@H](NC(=O)c1cccnc1)C(=O)N3CC2`, the result in test [1], in test [2], in [4], in test [18], in test [5] and in [6] was inactive. The call in [7], in test [8], in test [10], in test [11], in test [12] and in [13] was inactive. Further, the molecule was classed as inactive in test [15] and in test [16]. In addition, the AC50 is 3.44 µM (active) in test [3], 31.8 µM (active) in test [9] and 18.5 µM (active) in test [14].
On to `CCOP(=S)(Oc1ccc([N+](=O)[O-])cc1)c1ccccc1` (stereo not drawn), for which the call in test [1], in test [2], in [4], in test [18], in test [5] and in [6] was inactive. In addition, the molecule was classed as inactive in test [7], in test [8], in test [10], in [11], in test [12] and in test [13]. The molecule was called inactive in test [15] and in [16]. For the same molecule, the concentration at half-maximal activity (AC50) in [3] was 0.786 µM (active); in test [9], 14.3 µM (active); in test [14], 4.56 µM (active).
